Screening results (PubChem BioAssay)
Sampled rows, rich in hits. Any-hit rate of the full collection: about 9%.
IMPase Li inh: membrane-permeable IMPase blocker, potentiated with lithium; CHO-M1 cells, IP1 TR-FRET (IP-One), carbachol + lithium; Potency, µM (series often up to 59.4 µM), for the others: top-dose activity, negative = IMPase inhibition, most hits filed as inhibitors; 0.35% of 210,000 active; AID 1457;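 further: IP1 builds up when IMPase is blocked and the TR-FRET signal falls; plate controls were basal vehicle for no effect and high inhibitor control for full effect; nearly all actives have a fitted effect of over 50% in size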
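Lithium-sensitised IP1 accumulation assay; M1-expressing CHO cells treated 30 min at 37C with compound. Competitive antibody detection by time-resolved FRET followed a 10 min room-temperature lysis step.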
ALDH1A1 block: blocks purified human ALDH1A1 activity | P00352 | Purified ALDH1A1, NADH fluorescence, propionaldehyde substrate | Potency, µM (series often up to 75.3 µM), inactives show top-dose activity, negative = inhibition, usual class: inhibitors | 7.3% of 220,000 active; active means well fitted inhibition curve with a large enough effect, not every such curve was filed as active; inconclusive means small, poorly fitted or top-dose-only effect, or another doubt; inactive means no such curve, though single readings can be large or run the other way;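 further: plate controls were no enzyme wells and a reference inhibitor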
Target sequence (P00352 whole entry, looked up): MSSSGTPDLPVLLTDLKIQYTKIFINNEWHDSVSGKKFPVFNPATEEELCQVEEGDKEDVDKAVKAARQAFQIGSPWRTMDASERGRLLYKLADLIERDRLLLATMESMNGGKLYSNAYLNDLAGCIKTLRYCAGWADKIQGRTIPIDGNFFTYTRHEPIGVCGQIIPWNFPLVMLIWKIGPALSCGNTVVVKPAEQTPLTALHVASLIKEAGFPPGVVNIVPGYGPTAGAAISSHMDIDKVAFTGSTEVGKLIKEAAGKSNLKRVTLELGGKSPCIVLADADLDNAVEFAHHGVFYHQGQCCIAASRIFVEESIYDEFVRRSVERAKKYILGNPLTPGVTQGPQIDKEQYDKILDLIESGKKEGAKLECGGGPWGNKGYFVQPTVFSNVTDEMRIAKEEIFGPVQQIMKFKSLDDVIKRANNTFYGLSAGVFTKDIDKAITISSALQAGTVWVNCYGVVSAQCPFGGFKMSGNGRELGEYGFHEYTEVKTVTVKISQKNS
HPGD inh: inhibitors of human 15-hydroxyprostaglandin dehydrogenase (HPGD) | P15428 | purified HPGD, NADH fluorescence kinetic, PGE2 substrate | Potency, µM, for the others: at the highest dose activity change, negative = inhibition, actives largely listed as inhibitors | 4.3% of 150,000 active | AID 894; active means well fitted inhibition curve with a large enough effect, not every such curve was filed as active; inconclusive means small, poorly fitted or top-dose-only effect, or another doubt; inactive means no such curve, though single readings can be large or run the other way
Target sequence (P15428 whole entry, looked up): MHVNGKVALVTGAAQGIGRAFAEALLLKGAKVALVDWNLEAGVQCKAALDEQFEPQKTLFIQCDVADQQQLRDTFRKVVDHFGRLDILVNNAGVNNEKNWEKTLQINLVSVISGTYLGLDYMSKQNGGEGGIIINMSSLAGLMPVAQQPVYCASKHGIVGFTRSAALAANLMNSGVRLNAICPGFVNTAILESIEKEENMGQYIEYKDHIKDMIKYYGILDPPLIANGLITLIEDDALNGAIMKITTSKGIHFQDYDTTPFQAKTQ
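NADH formation kinetics: reaction with 30 uM PGE2 and 1 mM NAD+ (final), 20 nM enzyme, Tris-HCl pH 8 with Tween 20, after 15 min compound preincubation at room temperature. Fluorescence change, last versus first of five reads.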
Luc counter: counter-screen: inhibitors of Kinase-Glo firefly luciferase | 0.28% of 200,000 active | Q27757 | AID 1379 | Kinase-Glo luciferase, ATP luminescence, 8 min | Potency, µM (titrated, usually from 38.3 µM), without a hit: top-dose activity change, negative = inhibition, most hits filed as inhibitors; further: nearly all actives have a fitted effect of over 60% in size
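Luminescence was the read-out, taken after 8-minute incubation at ambient temperature. Luciferase turned over luciferin with 10 uM ATP in imidazole pH 7.2 buffer containing KCl, MgCl2, Tween 20 and BSA.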
Lamin A splicing: modulators of lamin A splicing | HeLa LMNA splicing GFP/RFP minigene ratio, 48 h | Potency, µM (highest dose often 46.1 µM), without a hit: at the top dose ratio change, negative = inhibition, most hits filed as inhibitors | 0.01% of 200,000 active | AID 1487; active means well fitted inhibition curve with a large enough effect in the signal ratio, with a control signal flat, not every such curve was filed as active; inconclusive means small, poorly fitted or top-dose-only effect, or effect the other way, or a change in a side signal; the % refers to the signal ratio
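S3 HeLa stable clones carrying a lamin A-EGFP splicing minigene plus DsRed2 were seeded at 600 cells/well in Opti-MEM with 2% FBS, pin-dosed and incubated 48 h at 37°C. Acumen cytometry (488 nm) gave the GFP/RFP total-intensity ratio.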
Active calls of the source: *; ? = inconclusive; · = no result shown; ! = a repeat was not active; [ ] = another dose, or the depositor's remark. Unless noted, the call rests on the fitted dose curve; in most records, active means well fitted curve in the direction sought with a large enough effect; inconclusive means small, poorly fitted or top-dose-only effect, or another doubt; inactive means no such curve, though single readings can be large; an effect the other way counts as inactive or inconclusive. Unless noted, on the % scale 0 is the no-effect control and ±100 the full control effect; potency means the concentration at half of the fitted maximal effect.

SMILES	IMPase Li inh	ALDH1A1 block	HPGD inh	Luc counter	Lamin A splicing
CCOc1ccc2nc3sc(C(=O)N4CCOCC4)c(N)c3cc2c1	5.1%	-16.6%	·	-1.7%	·
CC1(C)CC(=O)C(C(C2=C(O)CC(C)(C)CC2=O)c2ccco2)C(=O)C1 (stereo not given)	-22.4%[38.3 µM]	?	10µM*	-4.4%	10.2%
COc1ccc(NC(=O)CN2CCOCC2)cc1	27.9%[38.3 µM]	?	-13.4%	-5.3%	0.3%
CCn1cc(C(=O)NCC2CCCO2)c(=O)c2cc(S(=O)(=O)N3CCCCCC3)ccc21 (stereo not given)	10.2%[38.3 µM]	4.47µM*	-11.7%	-1.3%	10.9%
COc1ccc(-c2cn3nc(N4CCC(C(=O)Nc5cc(Cl)ccc5OC)CC4)sc3n2)cc1	·	·	·	·	10.1%[46 µM]
COC(=O)N1C(c2ccccc2)=Cc2ccccc2C1CC(C)=O (stereo not given)	-3.6%	-5.2%[13.5 µM]	-30.1%	-7.2%[7.66 µM]	-6.2%[9.22 µM]
Cc1ccc(-c2nc3ccccc3c(C(=O)NCc3cccs3)c2C)cc1	55.3%[38.3 µM]	23.8µM*	-26.6%	-3.0%	-3.0%
NS(=O)(=O)c1ccc(CCNC(=O)CSc2nc3ccccc3c(=O)n2CCC(=O)N2CCCCC2)cc1	0.0%	7.94µM*	·	-4.7%	·
O=C(O)c1cc(S(=O)(=O)Nc2cccc(Cl)c2)ccc1O	·	?	-18.5%	0.0%	·
O=C1OC2(c3cc(Br)c(O)c(Br)c3Oc3c2cc(Br)c(O)c3Br)c2c(Cl)c(Cl)c(Cl)c(Cl)c21	?	25.1µM*	12.6µM*	·	·
CCOC(=O)c1ccc(NC(=O)c2cc3cc(C)ccc3n2C)cc1	·	·	·	·	5.5%[46 µM]
O=C(NNC1=C(C(=O)C(F)(F)F)CCC1)c1ccccc1Cl	2.7%[38.3 µM]	5.3%	14.1µM*	-1.9%	?
O=C(O)c1ccncc1.O=C(O)c1ccncc1.[Cl][Pt]([Cl])([Cl])[Cl]	-4.5%	2.24µM*	3.98µM*	-7.7%[7.66 µM]	·
CCOc1cc(/C=C2\SC(=S)N(Nc3ccccc3)C2=O)ccc1O	20.9%[38.3 µM]	11.2µM*	-13.2%	-9.4%	2.4%
COc1ccc(CC(=O)NCc2ccc3c(c2)CCN3C(=O)c2ccc(C)cc2)cc1OC	·	·	·	·	-2.3%[46 µM]
Cc1ccc(NC(=S)NC(=O)c2c(-c3ccccc3Cl)noc2C)cc1	-25.7%[38.3 µM]	7.94µM*	-15.9%	-2.4%	-12.3%
Cn1c(SCc2nc3ccccc3[nH]2)nnc1-c1ccccn1	-20.3%[38.3 µM]	7.7%	0.8%	-2.8%	-0.1%
COC(=O)c1cc(OC)c(OC)cc1NC(=O)c1c(-c2ccccc2Cl)noc1C	35.4%[38.3 µM]	28.2µM*	-11.9%	4.3%	9.2%
Cc1cc(NC(=O)c2c(-c3ccccc3Cl)noc2C)no1	-2.6%[38.3 µM]	6.2%	-9.5%	-2.9%	-8.6%
CCOC(=O)C1(Cc2ccc(OC)cc2)CCN(C(=O)CN2CCCCC2=O)CC1	4.7%	2.1%	·	-4.9%	1.4%[46 µM]
CCCCCCCCCS(=O)(=O)N/N=C/c1cccc([N+](=O)[O-])c1	45.3%[38.3 µM]	0.316µM*	20µM*	-2.0%	?
CCCC(=O)OCCNc1cc(Sc2nc3ccccc3[nH]2)c2nonc2c1[N+](=O)[O-]	24.4%	7.08µM*	7.94µM*	-1.4%	?
O=C(CSc1ccccc1F)NC(=O)NCc1ccco1	0.1%	-3.3%	·	-1.8%	?
Cn1c(=O)c2c(SCc3cccnc3)nc(CC(C)(C)C)nc2n(C)c1=O	38.9%[38.3 µM]	0.891µM*	-17.8%	-3.1%	?
Cc1ccc(S(=O)(=O)NNC(=S)NC(=O)c2ccc([N+](=O)[O-])cc2)cc1	-0.6%	17.8µM*	28.2µM*	1.4%	4.2%
SMILES	IMPase Li inh	ALDH1A1 block	HPGD inh	Luc counter	Lamin A splicing
COc1ccc(Br)cc1CNC(=O)CN1C(=O)CCCc2ccccc21	·	·	·	·	-16.3%[46 µM]
O=C(O)CC1NC(=O)N(C2CCCCC2)C1=O (stereo not given)	-1.3%	12.6%	·	-4.0%	16.8%[46 µM]
COc1ccc2nc3sc(C(=O)NCc4cccs4)c(N)c3cc2c1	?	3.98µM*	?	-8.4%	?
CCCCN1C(=O)c2ccc(C(=O)Nc3ccccc3N3CCOCC3)cc2C1=O	4.1%	0.891µM*	·	1.3%	·
O=C(CCCOc1ccccc1)Nc1ccc(S(=O)(=O)N2CCOCC2)cc1	-2.5%[38.3 µM]	-8.6%	5.5%	2.2%	-4.9%
Cn1nc(C(=O)NNc2c(F)c(F)cc(F)c2F)c2ccccc2c1=O	9.4%	2.4%	·	1.4%	?
Cc1ccc(CNC(=O)CCS(=O)(=O)c2cccc3nonc23)cc1	-4.0%[38.3 µM]	39.8µM*	4.2%	3.2%	-9.5%
O=C(OCc1ccc2c(c1)OCO2)c1cccc(S(=O)(=O)N2CCCCC2)c1	42.6%[38.3 µM]	7.08µM*	?	-3.9%	22.7%
COCCn1c(SCC(=O)N2CCC(C)CC2)nc2ccccc2c1=O	18.4%[38.3 µM]	11.2µM*	-5.1%	2.8%	-2.0%
O=C(O)CCN1C(=O)C(=C2CCCCCC2)SC1=S	5.1%[38.3 µM]	?	-11.6%	0.6%	19.7%
CCn1cc(C(=O)N2CCc3ccccc3C2)c(=O)c2cc(S(=O)(=O)N3CCCCC3)ccc21	-2.3%	?	-2.9%	-1.4%	0.4%
CCN1C(C)=C(C)S/C1=C1\SC(=S)N(N)C1=O	27.7%	20µM*	·	-1.5%	·
O=C(Nc1ccc(Oc2ccc(NC(=O)Nc3ccccc3Cl)cc2)cc1)Nc1ccccc1Cl	·	3.2%	·	·	?
O=C(CSc1n[nH]c(-c2cccs2)n1)NCc1cccs1	-2.7%[38.3 µM]	24.4%	17.8µM*	-0.7%	12.4%
CCCCCN1C(C)=CC(=C(C#N)C#N)C=C1C	1.4%	?	·	-1.0%	16.3%[46 µM]
Cc1cccc(NC(=O)/C=C/c2cccs2)n1	-5.3%[38.3 µM]	?	28.2µM*	12.6µM*	-9.5%
CC(C)COP(=O)(c1ccc(N(C)C)cc1)C(O)c1ccncc1 (stereo not given)	6.7%[38.3 µM]	12.6µM*	28.2µM*	-4.1%	8.2%
C=CCOC(=O)C(C(=O)CC)C(NC(=O)OC)c1ccc(F)cc1 (stereo not given)	·	16.3%[13.5 µM]	·	·	·
CCOC(=O)c1c(NC(=S)Nc2ccccc2)sc2c1CCN(CCc1ccccc1)C2	23.4%[38.3 µM]	?	-18.7%	-10.7%	29.5%
Cc1ccc2nc(N3CCOCC3)c(C=O)c(=O)n2c1	6.1%	25.1µM*	·	1.7%	·
CS(=O)(=O)Nc1ccc(C(=O)NCc2ccco2)cc1	-0.9%[38.3 µM]	9.1%	-18.8%	-2.2%	6.6%
CCCn1c(O)c(N=NC(=O)c2ccco2)c2ccccc21	2.0%	?	-15.1%	3.5%	?
CC(C)NC(=O)c1cc(-c2ccco2)nn1-c1ccc(Cl)cc1	-5.7%[38.3 µM]	28.2µM*	?	-1.7%	-6.4%
CC(OC(=O)c1ccco1)C(=O)NC1CCCCC1 (stereo not given)	-4.8%[38.3 µM]	3.3%	14.1µM*	-0.9%	-5.4%
COC(=O)CCN(C(=O)C1CCN(S(=O)(=O)c2c(C)noc2/C=C/c2ccccc2F)CC1)c1ccccc1	·	·	·	·	-3.2%[46 µM]
Cc1ccc(-c2nc3ccccc3s2)cc1NC(=S)NC(=O)c1ccccc1	?	10µM*	-12.1%	-9.0%	-2.5%
CN(C(Cc1ccc(OS(=O)(=O)c2cccc3cnccc23)cc1)C(=O)N1CCN(c2ccccc2)CC1)S(=O)(=O)c1cccc2cnccc12 (stereo not given)	2.0%	14.1µM*!	·	·	·
CCN(CC)S(=O)(=O)c1ccc2c(c1)c(=O)c(C(=O)NCc1cccs1)cn2C	2.8%	11.2µM*	-11.7%	-1.1%	6.0%
